USP10 inh = blocks human USP10 ubiquitin-rhodamine cleavage; Q14694; purified USP10, Ub-rhodamine fluorescence, 60 min; inhibition, % at 20 µM; 47,000 compounds, 1.1% hits
USP7 block = inhibitors of human USP7 deubiquitinase. Q93009. purified USP7, Ub-rhodamine cleavage fluorescence. inhibition, % at 20 µM. 47,000 compounds, 0.3% hits
Target sequence (Q93009 whole entry, looked up): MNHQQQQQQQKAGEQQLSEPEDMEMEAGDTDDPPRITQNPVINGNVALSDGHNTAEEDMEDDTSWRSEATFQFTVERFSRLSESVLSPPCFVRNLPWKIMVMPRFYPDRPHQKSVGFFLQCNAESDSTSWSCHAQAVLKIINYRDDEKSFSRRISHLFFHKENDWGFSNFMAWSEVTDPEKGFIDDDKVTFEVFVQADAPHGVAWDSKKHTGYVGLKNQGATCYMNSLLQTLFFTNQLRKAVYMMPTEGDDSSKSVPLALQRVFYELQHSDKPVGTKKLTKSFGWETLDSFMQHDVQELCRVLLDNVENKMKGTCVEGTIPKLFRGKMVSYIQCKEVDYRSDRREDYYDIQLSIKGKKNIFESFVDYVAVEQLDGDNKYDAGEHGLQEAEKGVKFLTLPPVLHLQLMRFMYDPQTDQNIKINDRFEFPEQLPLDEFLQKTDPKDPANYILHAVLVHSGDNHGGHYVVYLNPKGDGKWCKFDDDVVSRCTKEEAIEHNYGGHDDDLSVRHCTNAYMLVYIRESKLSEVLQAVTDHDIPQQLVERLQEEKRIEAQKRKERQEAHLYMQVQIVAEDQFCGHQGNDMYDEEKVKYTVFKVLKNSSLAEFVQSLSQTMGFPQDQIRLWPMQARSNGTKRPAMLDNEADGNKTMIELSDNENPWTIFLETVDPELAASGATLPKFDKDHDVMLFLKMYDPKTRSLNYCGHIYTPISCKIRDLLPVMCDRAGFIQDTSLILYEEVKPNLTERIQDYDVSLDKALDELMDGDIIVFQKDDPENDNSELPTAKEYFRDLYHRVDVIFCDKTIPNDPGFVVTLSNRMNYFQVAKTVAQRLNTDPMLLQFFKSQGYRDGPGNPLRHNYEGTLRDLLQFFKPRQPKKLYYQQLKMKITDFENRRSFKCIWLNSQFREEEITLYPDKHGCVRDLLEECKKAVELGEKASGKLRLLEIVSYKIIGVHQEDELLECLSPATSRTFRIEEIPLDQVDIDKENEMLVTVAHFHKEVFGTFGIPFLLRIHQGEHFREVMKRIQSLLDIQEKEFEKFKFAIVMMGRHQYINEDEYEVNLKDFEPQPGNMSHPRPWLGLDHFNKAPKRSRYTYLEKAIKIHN
UCHL1 block = human UCHL1 deubiquitinase inhibition; purified UCHL1, Ub-rhodamine cleavage fluorescence; inhibition, % at 20 µM; 47,000 compounds, 0.2% hits; AID 1645859
USP8 inh = blocks human USP8 ubiquitin-rhodamine cleavage; P40818; purified USP8, Ub-rhodamine cleavage fluorescence, 30 min; inhibition, % at 20 µM; 47,000 compounds, 4.2% hits
The depositor's hits bear a star. Compounds with a hit are over-represented: about 4.6% of the library has one in this group of screens. Rule as the data show it: active = inhibition above about 30%; inactive = the rest.

SMILES	USP10 inh	USP7 block	UCHL1 block	USP8 inh
CN(C)C(=O)c1nn(C)c2c1CN(Cc1cccc(C#N)c1)C2	-7.7	-7.5	-7.0	-3.2
Cc1[nH]n2c(=O)c(Cl)c(-c3ccccc3)nc2c1-c1ccccc1	33.2*	13.5	3.9	-218.6
COc1cccc(CNS(=O)(=O)c2ccc3c(c2)C(=O)N(C)c2ncccc2O3)c1	5.3	4.2	0.8	5.2
O=C1c2cccc(O)c2C(=O)c2c(O)cccc21	-7.0	-83.1	-25.5	-171.7
Cc1cc(NC(=O)Cn2c(=O)n(CCC(=O)N3CC=C(c4ccccc4)CC3)c(=O)c3ccccc32)n[nH]1	22.9	8.4	0.8	68.4*
COc1ccccc1C(=O)Nc1ccc(-c2nc3ccccc3o2)c(O)c1	32.2*	13.9	-2.2	37.3*
O=C(COc1ccccc1)Nc1ccc(-c2nc3cnccc3o2)c(O)c1	24.8	36.2*	-1.5	84.0*
Cc1cc(N2CCN(c3ncccn3)CC2)nc2ccc(NC(=O)/C=C/c3ccccc3Cl)cc12	-1.1	2.0	-0.6	15.3
CN(Cc1ccc2c(c1)OCO2)C(=O)Cn1cnc2sc(-c3ccccc3)cc2c1=O	4.3	4.6	-6.3	55.0*
Cc1c(C(=O)N2CCCC2)cnn1-c1cc(-c2nc(C3CC3)no2)ccn1	-1.4	-1.3	-2.4	-0.8
O=C(OC1CSc2nc3ccccc3n2C1)c1ccc([N+](=O)[O-])o1 (stereo not drawn)	40.3*	-38.3	11.2	63.8*
Cc1ccc(NC(=O)c2noc3c2CCc2sccc2-3)nc1	4.5	1.4	-5.5	47.3*
CCn1cc2c(n1)c(=O)n(Cc1ccccc1)c(=O)n2CC(=O)Nc1ccc(C(C)C)cc1	23.5	14.1	2.5	71.2*
COc1ccccc1NC(=O)CN1CCc2ccccc2C1	1.3	5.4	2.3	-0.7
Nc1c(-c2nc(-c3ccc(F)cc3)no2)nnn1-c1ccccc1F	1.1	8.0	0.9	34.8*
Clc1ccc2oc(-c3cccs3)nc2c1	5.3	-32.3	-1.0	2.1
Cc1cc(NC(=O)Cn2c(=O)n(CCc3ccccc3)c(=O)c3ccccc32)n[nH]1	8.4	-2.9	-0.7	10.0
CCc1ccc(S(=O)(=O)c2cn(CC(=O)Nc3ccccc3)c3ccccc3c2=O)cc1	46.4*	22.5	-0.5	76.7*
COc1ccc(NC(=O)Cn2c(=O)n(CCCC(=O)NC3CCCC3)c(=O)c3cc(Cl)ccc32)c(OC)c1	31.1*	9.4	2.8	6.9
Cc1nnn(C23CC4CC(CC(C(=O)Nc5ccc6c(c5)OCO6)(C4)C2)C3)n1	4.4	5.4	1.1	57.7*
O=C(c1ccccc1)N1CC[C@H](c2nnc(-c3ccncc3)o2)C1	4.0	3.6	2.1	-4.0
COc1cc(C(=O)NCC(c2cccnc2)N2CCN(c3ccccc3)CC2)cc(OC)c1OC (stereo not drawn)	-1.9	5.4	0.8	-9.2
CC1=C(C#N)C(C(F)(F)F)(C(F)(F)F)N=C(Cc2ccccc2)N1	1.9	-4.4	0.2	1.3
CC1=C(c2ccc(C)c(C)c2)S(=O)(=O)NC1=NCC(=O)NCCCc1ccccc1	6.9	3.6	-1.0	-199.7
CCCOc1ccc(-c2ccc(-c3nc(CCC)no3)cc2)cc1	0.4	3.9	1.7	20.6
SMILES	USP10 inh	USP7 block	UCHL1 block	USP8 inh
O=C(Nc1cc(F)ccc1F)c1cc(-c2cccnc2)n[nH]1	11.6	9.7	0.3	5.0
COc1ccc(NC(=O)Cn2c(=O)n(CCC(=O)N3CCc4ccccc4C3)c(=O)c3ccccc32)cc1Cl	17.2	9.2	6.2	55.3*
O=C(NCc1nc2ccccc2[nH]1)c1cccc(S(=O)(=O)N2CCc3ccccc32)c1	6.6	10.3	1.9	-61.5
CC(C)c1ccc(NC(=O)Cn2c(CNC(=O)c3ccccc3)nc3ccccc32)cc1	-6.1	-20.0	-3.9	-27.6
O=C(COc1cccc(-c2noc(-c3ccc([N+](=O)[O-])cc3)n2)c1)Nc1ccccc1	21.6	7.5	-1.8	9.4
Cn1c(=O)n(CC(=O)NCc2cccc(F)c2)c2cccnc21	-2.6	-0.7	-0.5	-5.9
CC(C)NC(=O)c1nc(-c2ccc3cc[nH]c3c2)no1	1.5	-1.7	0.2	-14.1
COc1ccc(OC)c(C2=NO[C@]3(C(=O)Nc4ccccc43)[C@H]2C(=O)c2ccc(OC)c(OC)c2)c1	3.0	5.4	84.6*	-14.4
CC(C)CN1CCS(=O)(=O)[C@@H]2CCN(C(=O)C(C)(C)C)CC[C@@H]21	0.5	6.7	2.4	-16.4
O=C(c1ccccc1Cl)N(Cc1ccc2[nH]ccc2c1)C1CC1	2.7	-2.6	3.8	0.1
O=C(CCCn1c(=O)[nH]c2cc(Cl)ccc2c1=O)N1CCc2ccccc2C1	4.3	-11.0	1.3	69.1*
CC(C)c1ccc(NC(=O)c2cc(-c3cccnc3)n[nH]2)cc1	7.0	12.4	1.8	97.4*
O=C(CCn1c(=O)c2ccccc2n(CC(=O)OCc2ccccc2)c1=O)NCc1ccc2c(c1)OCO2	47.8*	5.6	-1.8	26.3
O=C(C1CCCC1)N1CCCC1c1ccnc(Nc2ccccn2)n1 (stereo not drawn)	0.7	-8.7	-3.1	-7.0
Cc1cc(=O)n2[nH]c(Cc3ccccc3)c(-c3ccccc3)c2n1	15.1	-7.3	1.2	9.6
Cc1ccn2c(=O)c(NC(=O)COc3ccc(Cl)cc3)c(C)nc2c1	2.4	1.1	2.0	16.2
Cc1ccc(NC(=O)Cn2cc(C(=O)c3ccccc3)c(=O)c3cc(C)ccc32)cc1	44.4*	32.1*	0.4	83.4*
COc1ccccc1C(=O)NCCS(=O)(=O)N1CCN(c2ccc(F)cc2)CC1	0.1	-24.4	1.7	-8.8
Cc1cc(N2C(=O)c3oc4ccc(F)cc4c(=O)c3C2c2cccc(OCc3ccccc3Cl)c2)no1 (stereo not drawn)	4.6	4.9	2.1	31.4*
CNC1CCc2cc(OC)c(OC)c(OC)c2-c2ccc(NCc3ccc(OC)cc3)c(=O)cc21 (stereo not drawn)	-2.3	-5.6	-6.5	-21.0
CCc1ccc(NC(=O)CCNc2cc(C)nc3nc(-c4cccnc4)nn23)cc1	-2.5	-1.9	-5.2	-2.1
O=c1[nH]c2c(cc1CNc1ccc(Oc3ccccc3)cc1)c(-c1ccc(F)cc1)nn2-c1ccccc1	62.7*	50.0*	40.5*	77.2*
O=C(N[C@@H](Cc1ccccc1)c1nc2ccccc2[nH]1)c1ccncc1	-2.0	0.7	3.5	9.5
Cc1ccc(C(=O)c2cn(CC(=O)Nc3ccc(F)c(F)c3)c3ccc(F)cc3c2=O)cc1	12.4	18.6	-3.1	-10.4
COc1ccccc1CNC(=O)Cn1c(=O)[nH]c2c(-c3ccccc3)c[nH]c2c1=O	-3.8	6.4	-4.7	-12.9
CCOC(=O)c1cc2c(ccn2-c2ccc(F)cc2)n1CC(=O)Nc1ccc2c(c1)OCCO2	37.3*	5.0	-2.6	53.9*
COc1ccc(-c2ncc(NC(=O)C3CC3)cn2)cc1	-1.1	2.4	-0.7	-62.3
Cc1ccc(S(=O)(=O)c2nnn3c2nc(Nc2cccc(C)c2C)c2ccccc23)cc1	12.6	13.8	2.0	67.0*
COc1ccccc1NC(=O)c1sc2ncn(CC(=O)OCC(C)C)c(=O)c2c1C	0.0	1.2	4.1	17.7
